Screening results deposited in PubChem by National Center for Advancing Translational Sciences (NCATS).
LmPK inhibitor = qHTS Assay for Inhibitors of Leishmania Mexicana Pyruvate Kinase (LmPK) | 290,000 tested, 0.37% active | purified LmPK, Kinase-Glo ATP luminescence, 1 h | Q27686 | AID 1721, 2009 | Potency, µM (top dose mostly 57.5 µM), actives largely listed as inhibitors
Target sequence (Q27686 whole entry, looked up): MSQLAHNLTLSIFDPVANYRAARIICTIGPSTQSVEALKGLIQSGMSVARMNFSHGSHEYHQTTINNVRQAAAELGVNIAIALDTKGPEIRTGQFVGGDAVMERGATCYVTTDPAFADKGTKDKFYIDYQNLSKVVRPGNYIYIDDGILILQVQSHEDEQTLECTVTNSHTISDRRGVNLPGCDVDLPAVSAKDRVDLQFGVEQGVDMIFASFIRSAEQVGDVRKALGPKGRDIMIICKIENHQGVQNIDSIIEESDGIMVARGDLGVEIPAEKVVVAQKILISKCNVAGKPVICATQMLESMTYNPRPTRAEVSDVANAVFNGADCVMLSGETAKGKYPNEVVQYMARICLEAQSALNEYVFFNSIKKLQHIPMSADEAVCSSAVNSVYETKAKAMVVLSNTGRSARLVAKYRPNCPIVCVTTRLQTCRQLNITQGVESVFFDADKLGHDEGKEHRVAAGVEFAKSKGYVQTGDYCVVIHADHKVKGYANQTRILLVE
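Pyruvate kinase activity monitored as ATP production (luciferase luminescence). Conditions: 0.1 nM enzyme, 0.5 mM PEP, 0.1 mM ADP, 1 h, RT; normalized against uninhibited and no-enzyme wells.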
Pf growth 96h = Primary qHTS for delayed death inhibitors of the malarial parasite plastid, 96 hour incubation | P. falciparum luciferase reporter growth, 96 h | Potency, µM (series often up to 28.7 µM), hits mostly inhibitors | 320,000 tested, 6.9% active | AID 504834, 2011
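Two-generation exposure (96 h) targets delayed-death phenotype. Reporter parasites carrying integrated firefly luciferase, in red cells at 2% hematocrit and 0.05% parasitemia final, kept at 37 C, 5% CO2; luminescence loss indicates inhibition.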
Shiga inhibitor = A qHTS for Small Molecule Inhibitors of Shiga Toxin; Vero cells, Shiga toxin protein synthesis inhibition reporter; inhibition, % at 38.7 µM; 290,000 tested, 9.2% active; in the data active = inhibition mostly above about 28%, no sharp cut-off; inactive = mostly below about 43%
Pf growth 48h = Primary qHTS for delayed death inhibitors of the malarial parasite plastid, 48 hour incubation; P. falciparum luciferase growth in erythrocytes, 48 h; Potency, µM (titrated, usually from 28.7 µM), usual class: inhibitors; 310,000 tested, 5.9% active; AID 504832, 2011
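Read-out is firefly luciferase luminescence from an integrated reporter in P. falciparum, so falling signal marks reduced parasite growth. Infected erythrocytes were at 2% hematocrit and 0.1% parasitemia (final) in Albumax-supplemented RPMI 1640.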
CHX counter = Cycloheximide Counterscreen for Small Molecule Inhibitors of Shiga Toxin | cell reporter, cycloheximide protein synthesis inhibition counterscreen | 300,000 tested, 12% active | max response, % | AID 2314, 2010; in the data active = max response mostly above about 13%, no sharp cut-off; inactive = mostly below about 14%; note: read at 38.3 µM for the half of the compounds with a filed dose
Hits are given with their value; n = inactive; u = inconclusive; x = no result given; [ ] = remark or other dose. Most compounds without a hit are left out; they make up all but 22% or so of the library. Unless noted, calls come from the whole dose curve; as a rule, active = well fitted inhibition curve with a large enough effect; inconclusive = small, poorly fitted or top-dose-only effect, or another doubt; inactive = no such curve, though single readings can be large or run the other way.

SMILES	LmPK inhibitor	Pf growth 96h	Shiga inhibitor	Pf growth 48h	CHX counter
CC(=O)c1ccsc1-c1c(C)cc2oc(=O)cc(-c3ccccc3)c2c1C	x	x	n	x	n
Cc1noc(C)c1-c1ccc2ncnc(NCc3cc(F)cc(F)c3)c2c1	x	x	n	x	n
CN(C)/C=C/C(=O)c1ccc([N+](=O)[O-])c(CS(=O)(=O)c2ccc(Cl)cc2)c1	n	n	n	n	n
O/N=C/c1ccccc1OCc1ccccc1F	n	n	38	n	26
C(=C\c1ccco1)/c1ccc2ccccc2n1	u	n	52.0	n	38.0
CCOc1ccccc1C(=O)N(Cc1ccc(C)o1)C1CCS(=O)(=O)C1 (configuration not stated)	n	n	n	n	n
Cc1ccc(C(=O)N/N=C\C=C\c2ccc(Br)cc2)cn1	n	u	n	n	n
CC(=O)c1cccc(OCC(O)CN2CCN(C(=O)c3ccco3)CC2)c1 (configuration not stated)	n	n	n	n	n
Nn1c(SCc2cn3ccccc3n2)nnc1-c1ccncc1	n	n	n	n	n
COc1ccc2oc(C(=O)OCC(=O)N3CCC(C)CC3)c(C)c2c1	n	n	n	n	n
CCOc1ccc(-c2cc(CCCC(=O)NCCc3ccccc3)no2)cc1	n	x	n	x	n
CCCCOC(=O)Cn1c(=O)c2c(nc(Br)n2Cc2ccccc2)n(C)c1=O	n	u	n	9.28µM	n
CN(C)c1ccc(/C=N/N2C(=O)c3ccccc3C2=O)cc1	u	n	76	n	55
O=C(COc1ccccc1F)Nc1ccc(-c2nc3ccccc3s2)cc1	x	n	x	n	x
Cc1nn2cc(-c3ccc(Cl)cc3)cnc2c1Cl	n	n	49	n	29
Cn1c(=O)n(CC(N)=O)c(=O)c2c1nc(Br)n2Cc1ccccc1	n	2.08µM	n	n	n
CCOc1ccc(NC(=O)c2ccc(-c3csc(C)n3)cc2)cc1	n	n	n	n	n
O=C(Nc1ccccc1C(F)(F)F)c1cc2ncc(CCCl)cn2n1	n	u	77	u	23
Cc1ccc(-n2nc3c(N4CCC(C(=O)NCc5ccc(C)o5)CC4)nnc(C)c3c2C)cc1	n	10µM	n	u	n
COc1ccc(OCC(O)CN2CC(C)OC(C)C2)cc1 (configuration not stated)	n	n	n	n	n
CCn1ncc(C2=NOC(C(=O)NCc3ccc(Cl)cc3)C2)c1C (configuration not stated)	n	x	n	n	n
CCCOC(=O)c1ccc(NC(=O)CC(C)(C)C)cc1	n	n	54.2	n	33.6
CCc1cc(=S)n2c([nH]c3ccccc32)c1C#N	n	n	52	n	n
COC(=O)Cc1c[nH]c2cccc(OCC(O)CN(Cc3ccc([N+](=O)[O-])cc3)C(C)(C)C)c12 (configuration not stated)	n	3.29µM	n	9.28µM	n
Cc1nn(-c2ccccc2)c(Cl)c1/C=N/Nc1nc2ccccc2n1C	n	u	79.4	n	54.2
SMILES	LmPK inhibitor	Pf growth 96h	Shiga inhibitor	Pf growth 48h	CHX counter
CC(CNS(=O)(=O)c1ccccc1)(c1ccccc1)N1CCOCC1 (configuration not stated)	n	u	n	n	n
CCOC(=O)C1CCN(C(=O)c2cc3cc(C)ccc3[nH]2)CC1	n	n	n	n	n
COc1ccc(-n2c(C)ccc2-c2ccccc2)cn1	n	u	x	u	n
COc1ccc2nc(NC(=O)CN(C)S(=O)(=O)c3cccs3)sc2c1	n	u	58	n	23
Cc1cc(-c2nn(-c3ccccc3F)cc2CN2CCCC(CO)C2)c(C)s1 (configuration not stated)	n	2.33µM	n	n	n
S=c1[nH]c2ccccc2n2cccc12	n	u	n	u	n
O=C1CCCN2N=C(SCC(=O)N3N=C(c4ccc(Br)cc4)CC3c3ccc(F)cc3)SC2=N1 (configuration not stated)	n	u	n	u	n
CNS(=O)(=O)c1ccc(NC(=S)Nc2ccc3c(c2)OCO3)cc1	n	n	55.4	n	28.5
O=C1C(Cl)=C(N2CCN(c3ccccc3[N+](=O)[O-])CC2)C(=O)c2ccccc21	n	8.28µM	n	u	n
O=C(c1cc(COc2c(F)cccc2F)on1)N1CCc2ccccc2C1	n	u	52	n	n
NS(=O)(=O)c1ccc(NC(=S)N2CCc3ccccc32)cc1	n	n	n	n	n
CN1/C(=C\C=Nc2ccc3ccccc3c2)C(C)(C)c2ccccc21	n	n	n	n	46.8
N/C(Cc1cccs1)=N\OC(=O)COc1ccccc1Cl	n	x	119	n	60
COc1ccc(C2Nc3ccccc3C(=O)N2Cc2ccccc2)cc1COc1ccccn1 (configuration not stated)	n	u	n	u	n
Nc1c(C(=O)NCc2ccco2)c2nc3ccccc3nc2n1CCc1ccc(F)cc1	n	u	n	x	n
COc1ccc(-c2csc(Nc3cccc(C)n3)n2)cc1	n	u	71	n	38
Cc1ccc(-n2[nH]c(C)c(C=Nc3ccc(Br)cn3)c2=O)cc1	n	u	n	n	n
CCOC(=O)Cn1c(=O)c2c(nc(Br)n2Cc2ccccc2Cl)n(C)c1=O	n	n	n	u	n
CC(C)c1ccc(/C=C/c2ccc(=O)n(C)n2)cc1	n	n	93	n	27
O=C(CCC(=O)N(CC(=O)NC1CCCCC1)c1ccc2c(c1)OCCO2)Nc1ccccn1	n	n	n	n	21
COc1ccc(OCC(=O)Nc2ccc3c(c2)OCO3)cc1	n	n	n	n	n
CCc1ccc2[nH]c(=O)c(CN(CCN(CC)CC)C(=S)NCc3ccco3)cc2c1	n	n	n	9.3µM	n
O=C(/C=C/c1ccc([N+](=O)[O-])cc1)Nc1cccc(C(=O)Nc2ccccc2C(=O)O)c1	n	n	n	n	n
O=C(O)CC(NC(=O)C(c1ccccc1)c1ccccc1)c1ccc(F)cc1 (configuration not stated)	n	n	n	n	n
O=C(CN(C(=O)CCC(=O)Nc1ccccn1)c1ccc(F)cc1)NCCc1ccccc1	n	n	n	n	n
SMILES	LmPK inhibitor	Pf growth 96h	Shiga inhibitor	Pf growth 48h	CHX counter
CC(C)CC(=O)Nc1ccc(Oc2ccc(NC(=O)CC(C)C)cc2)cc1	n	u	n	n	n
Cc1ccc(C2=N/C(=C/N3CCOCC3)C(=O)O2)cc1	n	n	68.2	n	49.6
CCNC(=O)NC(=O)C(C)OC(=O)c1c(C)nn(Cc2ccccc2)c1Cl (configuration not stated)	n	u	n	13µM	n
CC1CCCN(C(=O)COC(=O)C2CCN(S(=O)(=O)c3ccc4c(c3)OCCO4)CC2)C1 (configuration not stated)	x	n	x	n	x
CSc1cccc(NC(=O)C2CCCN2S(=O)(=O)c2ccc(Br)s2)c1 (configuration not stated)	n	10.4µM	n	x	n
O=C(c1ccc(F)c(F)c1)N1CCC2(CC1)NCCc1[nH]cnc12	n	n	n	n	n
